Bioassay records from PubChem.
CHRM1 PAM: positive allosteric modulators of human M1 muscarinic receptor | CHO-K1 hM1, Fluo-8 calcium fluorescence, ACh EC20; 0% = ACh EC20, 100% = maximal ACh | P11229 | 360,000 compounds, 0.088% hits | activation, % at 3 µM; in the data active means activation above about 19%, passing the limit was not always enough
Target sequence (P11229 whole entry, looked up): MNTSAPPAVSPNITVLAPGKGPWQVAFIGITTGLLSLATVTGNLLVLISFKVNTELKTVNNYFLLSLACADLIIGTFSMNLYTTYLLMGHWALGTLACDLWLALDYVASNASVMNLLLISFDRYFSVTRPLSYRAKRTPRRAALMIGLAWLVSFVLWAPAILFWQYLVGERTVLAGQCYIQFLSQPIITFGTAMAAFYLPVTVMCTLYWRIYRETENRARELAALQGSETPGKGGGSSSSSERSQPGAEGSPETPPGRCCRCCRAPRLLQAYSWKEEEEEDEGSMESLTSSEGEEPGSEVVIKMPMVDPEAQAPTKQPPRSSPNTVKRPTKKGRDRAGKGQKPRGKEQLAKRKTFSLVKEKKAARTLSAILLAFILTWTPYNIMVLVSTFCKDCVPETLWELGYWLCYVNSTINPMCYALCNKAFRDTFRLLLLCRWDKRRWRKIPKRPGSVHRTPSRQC
M1 antag: human CHRM1 antagonism; CHO-K1 hM1, Fluo-8 calcium fluorescence, ACh EC80 antagonist; inhibition, % at 3 µM; 360,000 compounds, 1.3% hits; AID 588852; P11229;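 active means percent inhibition above its own plate's cutoff, namely the mean of that plate's compound wells plus 3 SD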;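 further: peak over basal fluorescence ratio during 140 s after agonist addition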
CHRM4 PAM: CHRM4 positive allosteric modulation. P08173. CHO-K1 hM4/Gqi5, Fluo-8 calcium fluorescence, ACh EC20; 0% = ACh EC20, 100% = maximal ACh. activation, % at 3 µM. 360,000 compounds, 0.4% hits;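 active means activation above its plate's cutoff, the mean activation of sample wells plus 3 SD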
CHRM4 antagonist: CHRM4 antagonism in calcium assay. P08173. AID 624125. CHO-hM4 cells, ACh EC80, Fluo-8 calcium fluorescence. 360,000 compounds, 0.73% hits. inhibition, % at 3 µM;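 active means inhibition above its plate's cutoff, the mean inhibition of sample wells plus 3 SD, cut at about 27% in these data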
M4 ag: CHRM4 agonism in calcium assay. activation, % at 3 µM. P08173. AID 624127. CHO-K1 hM4/Gqi5, Fluo-8 calcium fluorescence; vehicle 0%, full acetylcholine response 100%. 360,000 compounds, 0.14% hits;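 active means activation above the run mean over all test wells plus 3 SD, cut at about 32% in these data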;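 further: peak over basal fluorescence ratio per well then scaled between controls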
M1 ag: agonists of human M1 muscarinic receptor. CHO-K1 hM1, Fluo-8 calcium fluorescence, agonist mode; 0% DMSO, 100% acetylcholine EC100. P11229. AID 588814. activation, % at 3 µM. 360,000 compounds, 0.33% hits;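 active means activation above the run's mean compound activation plus 3 SD, cut at about 16% in these data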;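 further: peak over basal fluorescence ratio within a 140 s kinetic read after compound addition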
Numbers stand for hits; 0 = inactive; - = no result shown. An excerpt weighted towards active compounds, which were near 2.2% of everything screened.

SMILES	CHRM1 PAM	M1 antag	CHRM4 PAM	CHRM4 antagonist	M4 ag	M1 ag
Cc1ccc(C(C[N+](=O)[O-])n2nc(C)cc2C)cc1 (stereo not given)	0	0	0	0	0	0
O=C(O)C1C2C=CC3(O2)C1C(=O)N1c2ccccc2C2OCCC2C13 (stereo not given)	0	0	0	0	0	0
O=C(C(Cc1ccccc1)n1cccc1)N1CCCCC1 (stereo not given)	0	0	0	0	0	0
c1ccc(CNc2nc(NCc3ccccc3)c3sccc3n2)cc1	0	56	0	71	89	32
CCCCN(CCCC)c1ccc(C(=O)c2ccccc2C(=O)O)c(O)c1	0	0	0	0	34	37
CCOc1ccccc1N1CCN(C2=C(NS(=O)(=O)c3cccs3)C(=O)c3ccccc3C2=O)CC1	0	59.7	0	0	0	0
CN(C(=O)COC(=O)CSc1ccc([N+](=O)[O-])cc1)c1ccccc1	0	0	0	0	0	0
CCCCn1c2ccccc2c2nnc(SCCN3CCCCC3)nc21	0	55	0	0	0	0
CCCc1cc(=O)[nH]c(SCC(=O)N(C)CC(=O)Nc2ccc(F)cc2)n1	0	0	0	0	0	0
O=C(NCCCN1CCOCC1)c1ccc(Cl)c([N+](=O)[O-])c1	0	0	0	0	0	0
CN1/C(=C\C=C2/SC(=S)NC2=O)C(C)(C)c2ccccc21	0	62	0	44	65	57
O=C(Nc1nnc(SCC(=O)N2CCCCC2)s1)C1CCCCC1	0	0	0	0	0	0
O=C(Nc1cc(Sc2ccccn2)cc([N+](=O)[O-])c1)c1ccc([N+](=O)[O-])cc1	0	23.7	0	0	0	0
CCC(=O)N(Cc1ccc2c(c1)OCO2)Cc1cc2cc(OC)ccc2[nH]c1=O	0	0	0	0	0	0
CCN(CC)C(=O)N1c2ccccc2Sc2ccccc21	0	0	0	0	0	0
CCCCC[C@@H](C)N1C[C@H](COCc2ccccc2)Oc2cc(N3CC[C@@H](O)C3)ccc2S1(=O)=O	-	-	0	0	0	-
C=C(C)C1CC=C(C)/C(=N/NC(=O)COc2ccc(Cl)cc2)C1 (stereo not given)	0	0	19.8	0	0	0
C#CC[N+](C)(C)CCCCCCCCCC	0	0	0	0	0	0
Cc1cc(C)cc(NC(=S)N2CCN(c3ccc(F)cc3)CC2)c1	0	0	0	0	0	0
COc1cc(C(=O)NCC(c2cccs2)N(C)C)cc(Cl)c1OC(C)C (stereo not given)	0	0	0	0	0	0
CC(=O)Nc1cccc(C(=O)/C=C/c2ccc(F)cc2)c1	0	0	0	0	0	0
CCOC(=O)c1ccc(NC(=O)CSc2nc(N3CCOCC3)nc(N3CCOCC3)n2)cc1	0	0	0	0	0	0
CSc1ccccc1OCc1cc(C(=O)N2CCSCC2)no1	0	0	0	0	0	0
C=CC[C@@H](CC(=O)N(CCO)Cc1ccccc1)C(=O)NC[C@@H](OC(=O)[C@@H](CC=C)Cc1ccc(F)cc1)c1ccccc1	0	0	0	0	0	0
Cc1ccc(C(=O)N2CCN(c3ccccn3)CC2)cc1Cl	0	0	0	0	0	0
SMILES	CHRM1 PAM	M1 antag	CHRM4 PAM	CHRM4 antagonist	M4 ag	M1 ag
CCOC(=O)Nc1ccc2c(c1)N(C(=O)CN1CCN(C)CC1)c1ccccc1S2	0	75	0	0	0	0
COc1ccccc1NS(=O)(=O)c1ccc2oc(SCC(C)=O)nc2c1	0	0	0	0	0	0
COCCn1c(CN2CCN(c3ccccc3)CC2)nc2c1c(=O)n(C)c(=O)n2C	0	33	0	0	0	0
COC(=O)CCC(=O)OC1(C)C(=O)C=C2C=C(C3CC3)N(c3ccccc3)C=C2C1=O (stereo not given)	0	28.4	0	0	0	0
COC(=O)c1ccc(CSc2nc3ccccc3c(=O)n2Cc2ccco2)o1	0	36.0	0	0	0	0
O=C(NCc1ccc(F)cc1)C1C2C=CC3(CN(Cc4cccnc4)C(=O)C13)O2 (stereo not given)	0	0	28	0	0	0
CNC(=O)Nc1ccccc1C(=O)NCc1ccccc1	0	0	0	86.6	0	0
CCOC(=O)c1cc2c(=O)n3ccccc3nc2n(Cc2ccco2)c1=NC(=O)c1ccc(OC)cc1	0	0	0	0	0	0
CN(C)c1cc2c(c(N(C)C)c1)C(=O)c1ccccc1C2=O	0	0	19.8	0	0	0
NC(=NCc1ccc2c(c1)OCO2)NC(=O)c1ccccc1	0	24.4	0	0	0	0
C/C(=N\Nc1ccc(C(F)(F)F)cn1)c1ccncc1	0	0	20.9	0	0	0
CCn1c(=O)c(C(=O)NNC(=O)c2ccccc2Cl)c(O)c2ccccc21	0	0	0	0	54	18
O=C(CSc1c(Cl)cccc1Cl)NC1CCCc2ccccc21 (stereo not given)	0	0	0	0	0	0
CCOC(=O)CCC(NC(=O)CC(=O)NC(CCC(=O)OCC)C(=O)OCC)C(=O)OCC (stereo not given)	0	0	0	0	0	0
O=C(CCCc1nc2ccccc2s1)NNC(=O)CCN1CCN(Cc2ccccc2)CC1	0	0	0	0	0	17.3
COc1ccc(CCNCC(C)c2ccccc2)cc1 (stereo not given)	0	35	0	0	0	0
Cc1ccccc1C(=O)NC1CCN(CC(=O)Nc2c(C)cccc2C)CC1	0	0	29.1	0	0	0
COc1ccc(Cn2c(C(F)(F)F)ccc(C(N)=O)c2=O)cc1	0	0	0	0	0	0
CCN1/C(=C/c2ccc3cccc(C)c3[n+]2CC)Sc2ccccc21	0	51	0	31	0	0
Cc1nnc2ccc(-c3cccc(NS(=O)(=O)c4ccccc4[N+](=O)[O-])c3)nn12	0	32.4	0	0	0	0
C=C(C)C1CC=C(C)/C(=N/NC(=O)COc2cccc(C)c2)C1 (stereo not given)	0	0	0	0	0	0
C#CCOCCOCCOCCNc1nc(N2CCOCC2)nc(N2CCN(C(=O)CCCCCCCCCCNC(=O)[C@@H](CCC(=O)O)n3cc(CCCCCN)nn3)CC2)n1	0	0	0	0	0	0
CC(=O)c1c(C)oc2ccc(N(C(C)=O)S(=O)(=O)c3cccc4cccnc34)cc12	0	60	0	0	0	0
Cc1noc(C)c1S(=O)(=O)NCc1cccc(Cl)c1	0	0	0	0	0	0
Cc1sc2ncnc(N3CCC(C(=O)Nc4ccc(C#N)cc4)CC3)c2c1C	0	0	24	0	0	0
